Most compounds without a hit are left out; they make up all but 3.1% or so of the library.
Vif-APOBEC3G blk: blocks the Vif interaction with human APOBEC3G | HeLa A3G-eYFP + Vif (tagged APOBEC3G with the HIV-1 protein that degrades it), YFP fluorescence, overnight | 410,000 tested, 0.076% active | Potency, µM (highest dose often 46.1 µM), most hits filed as inhibitors | AID 602310; note: nearly all actives have a fitted effect of over 60% in size
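HeLa cells stably expressing Vif and C-terminally eYFP-tagged A3G, seeded overnight at 37 deg C, then exposed to compound by pintool overnight at 37 deg C. Rise in yellow fluorescence (Ex 488/Em 500-530, Acumen) marks blocked Vif-driven A3G degradation.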
VDR inhibitor: blocks the human vitamin D receptor; P11473; VDR-SRC2-3 peptide fluorescence polarization, 2 h; Potency, µM, most hits filed as inhibitors; 400,000 tested, 0.93% active
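Inhibition of the VDR/SRC2-3 peptide interaction is quantified by fluorescence polarization. Compounds (23 nl, pintool) incubate with the reagents for 2 hours at ambient room temperature.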
TSHR antag: antagonists of human thyroid stimulating hormone receptor | TSHR-expressing cells, TSH-stimulated cAMP HTRF, 2 h; active compounds read low | AID 504810 | activity change, negative = inhibition, % at 11.5 µM | 330,000 tested, 0.2% active | P16473;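 active = activity change below a set negative limit, meaning inhibition stronger than a set level, cut at about -70% in these data; inconclusive = activity change between two set negative limits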
Target sequence (P16473 whole entry, looked up): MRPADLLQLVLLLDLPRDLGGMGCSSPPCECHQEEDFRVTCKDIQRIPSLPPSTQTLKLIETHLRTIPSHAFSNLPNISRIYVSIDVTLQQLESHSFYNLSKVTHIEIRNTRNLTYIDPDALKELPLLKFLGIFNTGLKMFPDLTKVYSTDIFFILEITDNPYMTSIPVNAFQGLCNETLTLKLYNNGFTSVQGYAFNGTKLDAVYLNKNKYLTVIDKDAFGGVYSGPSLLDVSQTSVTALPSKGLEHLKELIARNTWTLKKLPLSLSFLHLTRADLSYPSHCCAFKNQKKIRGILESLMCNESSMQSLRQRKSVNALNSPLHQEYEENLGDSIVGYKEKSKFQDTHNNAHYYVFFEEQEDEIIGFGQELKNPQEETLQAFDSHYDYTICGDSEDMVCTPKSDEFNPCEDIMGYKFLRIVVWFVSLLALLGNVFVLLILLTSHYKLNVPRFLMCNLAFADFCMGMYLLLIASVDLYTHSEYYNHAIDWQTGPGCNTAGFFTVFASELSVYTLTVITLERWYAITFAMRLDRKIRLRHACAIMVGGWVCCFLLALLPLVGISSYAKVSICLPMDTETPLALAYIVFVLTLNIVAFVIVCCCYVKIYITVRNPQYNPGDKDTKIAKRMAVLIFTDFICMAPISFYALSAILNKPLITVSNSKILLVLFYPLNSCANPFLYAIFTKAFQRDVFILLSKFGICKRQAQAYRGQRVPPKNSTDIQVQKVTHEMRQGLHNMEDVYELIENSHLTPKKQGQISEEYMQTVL
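Antagonism was scored as loss of TSH-driven cAMP in TSHR cells, stimulated with 4nM TSH (EC80) for 2 hours at 37 deg C and detected by homogeneous HTRF competition immunoassay.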
Vif-A3F inh: blocks the Vif interaction with APOBEC3F. Potency, µM (top dose mostly 46.1 µM). HeLa A3F-eYFP + Vif (tagged APOBEC3F with the HIV-1 protein that degrades it), YFP fluorescence increase. 390,000 tested, 0.2% active. AID 602313; note: nearly all actives have a fitted effect of over 65% in size
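Fluorescence increase (Ex 488/Em 500-530) after overnight compound treatment at 37 deg C flags inhibition of Vif-driven A3F-eYFP loss in stable HeLa A3F-eYFP/Vif cells seeded overnight beforehand.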
PLK1 PBD inh: blocks phosphopeptide binding to human PLK1 polo-box domain. 360,000 tested, 2.8% active. P53350. Potency, µM, actives largely listed as inhibitors. Plk1 PBD binding of FITC phosphopeptide, fluorescence polarization; note: series mostly up to about 57 µM; nearly all actives have a fitted effect of over 65% in size
A number is an active result; . = inactive; ? = inconclusive; / = not tested or not shown. Unless noted, calls come from the whole dose curve; as a rule, active = well fitted curve in the direction sought with a large enough effect; inconclusive = small, poorly fitted or top-dose-only effect, or another doubt; inactive = no such curve, though single readings can be large; an effect the other way counts as inactive or inconclusive.

SMILES	Vif-APOBEC3G blk	VDR inhibitor	TSHR antag	Vif-A3F inh	PLK1 PBD inh
Cc1nc([N+](=O)[O-])cn1CC(O)c1ccc2c(c1)OCCCO2 (stereo not drawn)	.	/	/	/	/
CC1(C(=O)O)NCCc2cc(O)c(O)cc21 (stereo not drawn)	/	.	/	/	/
Cn1cnnc1SCC(=O)Nc1sc2c(c1C(N)=O)CCC2	.	.	.	.	26.7µM
CNc1ncnc2ccc(-c3ccccc3C)cc12	/	.	/	/	/
Cc1cccc(NC(=O)Cn2c(=O)n(Cc3ccccc3)c(=O)c3oc4ccccc4c32)c1C	.	.	/	.	/
NC(N)=NCCC[C@H](N)C(=O)N1CCC[C@H]1C(=O)N1CCC[C@H]1C(=O)NCC(=O)N[C@@H](Cc1ccccc1)C(=O)N[C@@H](CO)C(=O)N1CCC[C@H]1C(=O)N[C@@H](Cc1ccccc1)C(=O)O	/	.	/	/	/
CS(=O)(=O)Nc1ccc(C2=NN(S(C)(=O)=O)C(c3ccc4nccnc4c3)C2)cc1 (stereo not drawn)	?	.	.	22µM	.
O=C(NCCN1CCOCC1)C1(C(F)(F)F)C/C(=C/CCO)CCCO1 (stereo not drawn)	.	.	/	/	/
COc1cc2c(cc1NC(=O)c1cncc(Br)c1)oc1ccccc12	.	.	.	.	27µM
Cc1ccc(S(=O)(=O)N(C)c2nc3ccccc3[nH]c2=S)cc1	.	?	.	.	11µM
O=c1[nH][nH]c(-c2ccccc2O)c1C(C[N+](=O)[O-])c1ccc(Br)cc1 (stereo not drawn)	?	?	.	.	?
CCOC(=O)c1ccc(N=Nc2c(C)c(C#N)c(O)[nH]c2=O)cc1	.	.	.	10µM	.
C(=C\c1ccco1)/C1=NN(c2ccccc2)C(c2ccco2)C1 (stereo not drawn)	?	.	.	25µM	.
C[C@H](CO)N1C[C@H](C)[C@H](CN(C)S(=O)(=O)c2cccc(C#N)c2)OCc2cnnn2CCCC1=O	.	/	/	.	30µM
CCOC(=O)Cc1csc(N/N=C\c2cccc(Br)c2)n1	.	?	.	.	24µM
COc1cc(-c2cc(O)c(-c3ccc4ccccc4n3)c(=O)[nH]2)cc(OC)c1OC	10µM	.	/	11µM	.
CCN(C(=O)c1cc2c(=O)n3ccccc3nc2n1CCCOC)C1CCCCC1	.	.	.	.	.
COc1cccc(C2CC(=O)NC(SC)=C2C#N)c1 (stereo not drawn)	.	.	.	.	.
C=C1C=C(C(F)F)n2ncc(C(=O)NCc3ccccc3)c2N1	.	/	/	/	/
COc1ccc(S(=O)(=O)N2CCC(C(=O)N[C@@H](C)C(=O)NCc3cccc(OC)c3)CC2)cc1	.	.	.	.	.
Cc1cccc(NC(=O)Cn2ncc3c4ccccc4n(Cc4ccccc4)c3c2=O)c1C	.	.	/	.	/
Cc1cc2c(s1)c(C=O)c(C(=O)NCc1ccccc1F)n2C	/	/	.	/	/
O=C(Nc1cccc(F)c1)N1CCCC2(CCN(C(=O)c3cnccn3)CC2)C1	/	.	/	/	/
CCCNS(=O)(=O)c1ccc(CCC(=O)NCc2ccco2)cc1	.	.	.	.	29.9µM
O=C(Nc1ccc(Cl)cc1Cl)[C@@H]1CC=C[C@@H]2CCN(C3CCCCC3)C(=O)[C@@H]21	.	/	/	/	/
SMILES	Vif-APOBEC3G blk	VDR inhibitor	TSHR antag	Vif-A3F inh	PLK1 PBD inh
COc1ccc(Br)cc1/C=N/Nc1cccc(C(=O)O)c1	.	.	.	.	?
COc1ccc(NC(=O)c2nnn(Cc3nc(-c4cc(OC)c(OC)c(OC)c4)oc3C)c2C)cc1Cl	.	.	/	.	/
Cc1ccc(OCC(=O)Nc2cc(-c3nc4cc(Cl)ccc4o3)ccc2C)c(C)c1	.	/	/	/	/
[O-][N+](=Cc1ccccc1)c1ccc(Cl)cc1	.	?	/	.	21.2µM
CC(C)Oc1ccc(CNC(=O)c2cnc3sc(N4CCCCCC4)nn3c2=O)cc1	.	.	/	.	/
Cc1ccc2nc(-c3cc(NC(=O)COc4ccc(C)c(C)c4)ccc3Cl)oc2c1	.	.	/	.	/
COCC1=C2c3ccccc3[C@H](C[N+](=O)[O-])C(C(=O)OC)(C(=O)OC)C[C@@H]2n2c(=O)n(-c3ccccc3)c(=O)n2C1	/	.	/	/	/
CCCn1c(SCC(=O)Nc2ccccc2CC)nnc1C(C)C	.	.	.	.	3µM
COc1ccccc1C1(O)CCN(CCCn2c3ccccc3c3ccccc32)CC1	/	.	/	/	/
COc1ccc(OC)c(CCNC(=O)C(C)n2nc(C)c3c(C)n(-c4ccccc4)nc3c2=O)c1 (stereo not drawn)	.	.	.	.	26.7µM
O=c1[nH]c(CSc2nnc(Nc3ccccc3)s2)nc2ccccc12	.	.	.	.	27µM
COc1ccc(N=Cc2nc(-c3ccccc3)oc2OC(C)=O)cc1	.	28µM	.	.	?
Cc1ccccc1NC(=O)CN1C(=O)CSc2ccc(S(=O)(=O)N3CCCC3)cc21	.	.	.	.	.
CN(C)S(=O)(=O)c1cccc(NC(=S)N/N=C/c2ccc(O)c(O)c2O)c1	.	89.1µM	.	.	5.97µM
O=C1CCC[C@@H]2CC(N(Cc3cc4ccccc4s3)c3ccccc3)C[C@@H]3CCN1[C@H]23 (stereo partly drawn)	.	/	/	/	/
CCN(CC)C(=O)Cn1nnc2sc(-c3ccccc3)cc2c1=O	/	.	/	/	/
CCCCC/C=C\C/C=C\CCCCCCCCCC(=O)NC(C)C(=O)O (stereo not drawn)	/	.	/	/	/
CC(C)(C)c1nnc(NC(=O)c2cc(-c3ccccc3)nc3ccccc23)s1	.	?	.	.	24µM
O=C1C[C@@H](c2ccccc2Cl)N1S(=O)(=O)c1ccccc1[N+](=O)[O-]	.	.	/	/	/
CC(=O)OCC1=C(C(=O)O)N2C(=O)C(NC(=O)c3ccc(COc4ccc(Cl)cc4)o3)C2SC1 (stereo not drawn)	.	45µM	.	.	?
CCCC(=O)Oc1ccc2[nH]c(C(=O)c3cc4ccccc4[nH]3)cc2c1	.	/	/	/	/
Cc1nn(-c2ccccc2)c(Cl)c1C1C(C#N)=C(N)Oc2n[nH]c(C)c21 (stereo not drawn)	.	.	.	.	24µM
Cc1cccc(C(=O)NNC(=O)C(=O)NC(C)(C)C)c1	.	.	.	.	.
NC(=O)[C@H]1O[C@@H](O)[C@H](O)[C@@H](O)[C@@H]1O	/	.	/	/	/
CC(C)NC(=O)Cn1nc(N2CCN(c3ccccc3)CC2)ccc1=O	.	.	/	.	/

Source: PubChem
